Counter-ions that a name gives are not always drawn.
Experiments:
Experiment in all cases: thermal shift delta Tm vs DMSO control; higher = stronger stabilization (binding)
Settings in all cases: 12.5 µM; protein concentration 2 µM
[1] = tested on: LOC_OS02G45750-cb003
Outline: (§1)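 Heating from 25°C to 95°C at 0.05°C/s, fluorescence was recorded for 19.5 μl wells of 2 μM E. coli-expressed, purified rice kinase domain in 100 mM potassium phosphate pH 7.5, 150 mM NaCl, 10% glycerol and 5 × SYPRO Orange with compound in DMSO. Boltzmann fits gave melting temperatures for this differential scanning fluorimetry assay. The shift reported is the mean of three replicates against the DMSO-only protein.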

[2] = tested on: LOC_OS02G54510-cb004
Outline: as §1

[3] = tested on: LOC_OS03G04050-cb001
Outline: as §1

[4] = tested on: LOC_OS03G12390-cb001
Outline: as §1

[5] = tested on: LOC_OS03G27990-cb004
Outline: as §1

[6] = tested on: LOC_OS03G50450-cb001
Outline: as §1

[7] = tested on: LOC_OS03G50810-cb003
Outline: as §1

[8] = tested on: LOC_OS04G35114-cb001
Outline: as §1

[9] = tested on: T1, LOC_OS04G38480-cb003
T1 sequence (whole entry): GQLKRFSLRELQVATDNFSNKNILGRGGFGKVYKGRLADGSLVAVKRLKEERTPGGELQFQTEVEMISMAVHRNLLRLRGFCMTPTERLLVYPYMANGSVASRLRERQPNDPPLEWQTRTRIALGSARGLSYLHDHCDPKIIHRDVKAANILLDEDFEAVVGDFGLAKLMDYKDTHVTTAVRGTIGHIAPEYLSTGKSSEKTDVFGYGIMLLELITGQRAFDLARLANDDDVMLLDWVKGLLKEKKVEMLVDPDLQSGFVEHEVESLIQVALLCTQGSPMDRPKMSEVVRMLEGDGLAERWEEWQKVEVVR
Outline: as §1

[10] = tested on: T2, LOC_OS04G41100-cb001
T2 sequence (whole entry): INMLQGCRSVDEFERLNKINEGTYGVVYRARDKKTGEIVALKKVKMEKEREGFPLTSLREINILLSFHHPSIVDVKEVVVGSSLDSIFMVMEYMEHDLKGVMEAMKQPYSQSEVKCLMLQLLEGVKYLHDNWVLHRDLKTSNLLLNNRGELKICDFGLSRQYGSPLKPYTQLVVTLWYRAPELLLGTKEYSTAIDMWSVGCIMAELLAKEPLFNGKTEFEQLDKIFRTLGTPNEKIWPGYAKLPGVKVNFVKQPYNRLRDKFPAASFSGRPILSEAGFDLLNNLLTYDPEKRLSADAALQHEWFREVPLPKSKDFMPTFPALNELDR
Outline: as §1
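Further: purified Escherichia coli-expressed rice kinase domain construct.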

Structure (SMILES)	thermal shift delta Tm [1]	thermal shift delta Tm [2]	thermal shift delta Tm [3]	thermal shift delta Tm [4]	thermal shift delta Tm [5]	thermal shift delta Tm [6]	thermal shift delta Tm [7]	thermal shift delta Tm [8]	thermal shift delta Tm [9]	thermal shift delta Tm [10]
Cc1ccc(NC(=O)c2cccc(C(C)(C)C#N)c2)cc1Nc1ccc2ncn(C)c(=O)c2c1	1.15 °C	1.43 °C	0.45 °C	0.66 °C	0.38 °C	0.1 °C	0.54 °C	0.51 °C	0.88 °C	0.24 °C
COc1cc(Nc2ncc(F)c(Nc3ccc4c(n3)NC(=O)C(C)(C)O4)n2)cc(OC)c1OC	6.19 °C	4.62 °C	0.45 °C	9.67 °C	2.62 °C	10.5 °C	5.15 °C	2.97 °C	4.12 °C	0.74 °C
C=C[C@@](C)(/C=C/c1ccc(O)cc1)CCC=C(C)C [Bakuchiol]	-0.82 °C	-0.05 °C	0.71 °C	-0.13 °C	0.37 °C	0.04 °C	0.28 °C	0.46 °C	0.81 °C	0.44 °C
CC#CC(=O)N1CCC[C@H]1c1nc(-c2ccc(C(=O)Nc3ccccn3)cc2)c2c(N)nccn12 [Acalabrutinib (ACP-196)]	1.09 °C	0.55 °C	0.39 °C	-0.37 °C	0.24 °C	0.4 °C	0.38 °C	0.89 °C	1.22 °C	0.5 °C
O=C(NCc1ccccc1)c1csc(Nc2ccncn2)n1 [Thiazovivin]	0.91 °C	0.46 °C	0.67 °C	1.49 °C	0.04 °C	0.18 °C	0.53 °C	1.56 °C	0.41 °C	0.67 °C
Cn1cc(-c2ccc3c(c2)CCN3C(=O)Cc2cccc(C(F)(F)F)c2)c2c(N)ncnc21	4.4 °C	2.71 °C	0.45 °C	0.39 °C	0.12 °C	0 °C	0.95 °C	2.08 °C	1.08 °C	1.28 °C
O=c1ccc2ccc(O)c(O)c2o1 [Daphnetin]	1.1 °C	0.54 °C	0.75 °C	-0.23 °C	0.69 °C	1.08 °C	0.83 °C	0.8 °C	1.96 °C	0.36 °C
C#Cc1cccc(Nc2ncnc3cc(OCCOC)c(OCCOC)cc23)c1 [Erlotinib]	4.13 °C	0.7 °C	0.03 °C	2.11 °C	0.02 °C	-0.06 °C	1.07 °C	6.16 °C	1.65 °C	-0.05 °C
N#CC[C@H](C1CCCC1)n1cc(-c2ncnc3[nH]ccc23)cn1	0.42 °C	1.39 °C	0.15 °C	2.16 °C	0.41 °C	0.17 °C	0.46 °C	0.65 °C	1.14 °C	0.66 °C
CC#CC(=O)Nc1ccc2ncnc(Nc3cccc(Br)c3)c2c1	-0.66 °C	0.79 °C	0.48 °C	0.54 °C	0.39 °C	-0.04 °C	1.24 °C	3.68 °C	1.41 °C	0.03 °C
Nc1ncccc1-c1nc2ccc(-c3ccccc3)nc2n1-c1ccc(C2(N)CCC2)cc1 [Miransertib (ARQ 092) HCl]	0.57 °C	-0.18 °C	0.2 °C	-0.09 °C	0.04 °C	0.49 °C	-0.05 °C	0.38 °C	0.6 °C	0.18 °C
N#Cc1c(NC(=O)c2cccc3ccccc23)sc2c1CCCC2 [JNK Inhibitor IX]	0.59 °C	-0.12 °C	0.41 °C	-0.14 °C	0.23 °C	0.19 °C	0.38 °C	0.53 °C	1.73 °C	0.46 °C
COc1cc(N2CCN(C)CC2)ccc1Nc1ncc2c(n1)N(C)c1ccccc1C(=O)N2	0.85 °C	0.32 °C	0.17 °C	0.62 °C	0.11 °C	-0.01 °C	0.23 °C	0.35 °C	1.14 °C	0.17 °C
CCCCNc1ncc2c(-c3ccc(CN4CCN(C)CC4)cc3)cn([C@H]3CC[C@H](O)CC3)c2n1	18.4 °C	0.6 °C	0.12 °C	8.3 °C	10.8 °C	6.64 °C	10.5 °C	12.3 °C	4.63 °C	0.42 °C
CCCCCCCCCC(=O)CC(O)S(=O)(=O)O (stereo not given) [Sodium Houttuyfonate]	0.77 °C	0.52 °C	0.5 °C	0.34 °C	0.41 °C	0.36 °C	0.37 °C	0.65 °C	1.54 °C	0.45 °C
C=CC(=O)Nc1ccc2ncnc(Nc3cccc(Br)c3)c2c1	0.51 °C	0.24 °C	0.68 °C	-0.11 °C	0.2 °C	0.37 °C	0.27 °C	0.79 °C	0.18 °C	0.35 °C
Cn1c2ccccc2c2c3c(c4c5ccccc5n(CCC#N)c4c21)CNC3=O	5.83 °C	0.92 °C	0.61 °C	2.98 °C	1.85 °C	1.84 °C	6.02 °C	11.6 °C	2.74 °C	0.46 °C
c1cc(-c2cnn3cc(-c4ccc(OCCN5CCCCC5)cc4)cnc23)ccn1 [Dorsomorphin 2HCl]	15.2 °C	0.73 °C	0.67 °C	1.8 °C	9.39 °C	1.81 °C	7.51 °C	9.17 °C	3.72 °C	3.16 °C
COc1ccc(Oc2cc(NCCC(F)(F)F)c3ncc(-c4ccc(C(=O)NC5CC5)c(C)c4)n3n2)c(F)c1F	0.77 °C	0.01 °C	0.48 °C	0.31 °C	0.55 °C	0.46 °C	1.7 °C	1.1 °C	1.64 °C	0.4 °C
CC(C)Oc1ccc(-c2nn([C@@H](C)c3oc4ccc(F)cc4c(=O)c3-c3cccc(F)c3)c3ncnc(N)c23)cc1F	-0.54 °C	0.17 °C	0.23 °C	-0.28 °C	0.5 °C	-0.25 °C	0.13 °C	1.09 °C	1.36 °C	0.19 °C
